8 compounds from PubChem BioAssay (NCI) can be followed below.

Test systems include SK-MEL-2 melanoma; EKVX NSCLC; SN12C renal; UO-31 renal; TK-10 renal; ACHN renal; CAKI-1 renal; CCRF-CEM leukemia; MOLT-4 leukemia; SR leukemia; RPMI-8226 leukemia; OVCAR-8 ovarian; OVCAR-5 ovarian; OVCAR-4 ovarian; IGROV1 ovarian; OVCAR-3 ovarian; HS 578T breast; NCI/ADR-RES ovarian; SK-OV-3 ovarian; A498 renal.
What all share (test): NCI-60 one-dose screen, 48 h (100 = growth as untreated, 0 = no growth, -100 = all killed)
Conditions in all cases: 10 µM unless noted

Molecules are shown by their SMILES. The panel holds about 83,000 compounds, 20% with a hit somewhere; the sample as a whole holds those more often.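 How to read the values: 0–100, growth inhibition (40 = 60% inhibited); 0, no net growth; -100 to 0, cell death (-40 = 40% of starting cells died; -100 = all dead).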 Values without a mark were called inactive. Active and inactive are the calls of the source. How the source made its calls: active means growth percent below 10; inactive means the rest.

With `CC(=[N-])N1CCC[C@@H](Nc2c3ccccc3nc3ccccc23)C1.[Cl][Pt].[NH-]CCC[NH-]`, the growth in the assay on SK-MEL-2 melanoma is 52.4%; in the assay on EKVX NSCLC, 52.3%; with SN12C renal, 5.71% (active); in the assay with UO-31 renal it was 27.4%; with TK-10 renal, 1.35% (active); in the assay on ACHN renal, -22.2% (active). Also, the growth was 15.5% in the assay on CAKI-1 renal; 35.4% in the assay on CCRF-CEM leukemia; 14.6% in the assay on MOLT-4 leukemia; 17.1% in the assay with SR leukemia; 30.1% in the assay on RPMI-8226 leukemia; 39.1% in the assay with OVCAR-8 ovarian. Further, the growth was 39% with OVCAR-5 ovarian; 20.4% with OVCAR-4 ovarian; 17.2% with IGROV1 ovarian; 3.95% (active) in the assay with OVCAR-3 ovarian; 51.7% with HS 578T breast; 85% with NCI/ADR-RES ovarian.
For the compound `COc1cc(/C=C/c2nc(Nc3ccc(S(=O)(=O)Nc4cc(C)on4)cc3)c3ccccc3n2)ccc1O`, the growth is 72% in the assay on SK-MEL-2 melanoma; 73.3% in the assay on EKVX NSCLC; 60.7% in the assay with SN12C renal; 58% with UO-31 renal; 93% with TK-10 renal; 83.6% in the assay with ACHN renal. The growth in the assay with CAKI-1 renal was 45%; in the assay on CCRF-CEM leukemia, 55.9%; with MOLT-4 leukemia, 42.1%; in the assay with SR leukemia it was 19.4%; with RPMI-8226 leukemia, 72.9%; with OVCAR-8 ovarian it was 73.5%. For the same compound, the growth with OVCAR-5 ovarian is 88.7%; with OVCAR-4 ovarian, 91%; with SK-OV-3 ovarian, 86%; in the assay on IGROV1 ovarian, 59.5%; with OVCAR-3 ovarian, 65.2%; in the assay with HS 578T breast, 78.5%. The growth in the assay with NCI/ADR-RES ovarian is 51%.
Turning to `CCc1cc(Cc2cc(CC)cc(C(C)(C)C)c2O)c(O)c(C(C)(C)C)c1`, the growth in the assay on SK-MEL-2 melanoma is 52.9%; in the assay with EKVX NSCLC it was 17.7%; in the assay with SN12C renal it was 19.1%; in the assay with UO-31 renal, 30.4%; in the assay with TK-10 renal, 37.8%; in the assay on ACHN renal, 13.1%. The growth in the assay on CAKI-1 renal is 19.6%; in the assay on A498 renal, 63.7%; in the assay with MOLT-4 leukemia, 14.4%; in the assay on RPMI-8226 leukemia, 7.4% (active); in the assay with OVCAR-8 ovarian it was 20.4%; in the assay with OVCAR-4 ovarian, 14.3%. Also, the growth in the assay with SK-OV-3 ovarian is 20.6%; with IGROV1 ovarian it was 36.3%; in the assay on OVCAR-3 ovarian, 32.1%.
In the case of `Cc1ccc(S(=O)(=O)N(CC[C@@H]2C[C@H]2c2cc3ccccc3o2)C(=O)NC2CCCCC2)cc1`, the growth with SK-MEL-2 melanoma is 101%; in the assay on EKVX NSCLC, 101%; in the assay with SN12C renal it was 100%; in the assay on UO-31 renal, 75.9%; in the assay on TK-10 renal, 106%; in the assay on ACHN renal, 96.9%. Besides, the growth with CAKI-1 renal was 80.1%; with CCRF-CEM leukemia it was 118%; in the assay on MOLT-4 leukemia, 94.7%; in the assay on SR leukemia, 100%; in the assay on RPMI-8226 leukemia, 107%; in the assay with OVCAR-8 ovarian, 98.8%. The growth with OVCAR-5 ovarian was 95.7%; in the assay on OVCAR-4 ovarian, 93%; in the assay with IGROV1 ovarian, 95.8%; in the assay on OVCAR-3 ovarian, 104%; in the assay with HS 578T breast, 89.8%; in the assay with NCI/ADR-RES ovarian, 86.9%.
For the compound `CC(=O)Nc1cccc(C2=CC(c3ccc(C)cc3)n3ncnc3N2)c1` (configuration not stated), the growth in the assay with SK-MEL-2 melanoma was 103%; in the assay with EKVX NSCLC it was 102%; in the assay on SN12C renal, 101%; in the assay on UO-31 renal it was 79.7%; with TK-10 renal, 110%; in the assay on ACHN renal, 96.7%. Also, the growth in the assay with CAKI-1 renal is 106%; in the assay on A498 renal, 93.9%; in the assay on SR leukemia it was 78.8%; in the assay with RPMI-8226 leukemia, 73.8%; with OVCAR-8 ovarian, 101%; in the assay on OVCAR-5 ovarian, 95.2%. The growth is 103% in the assay with OVCAR-4 ovarian; 133% in the assay on SK-OV-3 ovarian; 114% with IGROV1 ovarian; 101% with OVCAR-3 ovarian; 92.8% with HS 578T breast; 97.6% in the assay on NCI/ADR-RES ovarian.
Take `Cc1nc(Nc2cccc(NC(=O)Nc3ccc(Cl)cc3)c2)c2ccccc2n1`: the growth was 107% with SK-MEL-2 melanoma; 87.2% in the assay on EKVX NSCLC; 92.9% in the assay on SN12C renal; 88.2% with UO-31 renal; 104% in the assay with TK-10 renal; 105% in the assay with ACHN renal. Besides, the growth is 80.4% in the assay with CAKI-1 renal; 82.9% with CCRF-CEM leukemia; 76.7% with MOLT-4 leukemia; 22.1% in the assay with SR leukemia; 66.8% in the assay with RPMI-8226 leukemia; 93.9% with OVCAR-8 ovarian. Further, the growth is 106% in the assay on OVCAR-5 ovarian; 47.8% in the assay with OVCAR-4 ovarian; 97.8% in the assay with SK-OV-3 ovarian; 102% with IGROV1 ovarian; 90.7% in the assay with OVCAR-3 ovarian; 104% with HS 578T breast. In addition, the growth in the assay on NCI/ADR-RES ovarian was 87.4%.
Regarding `COc1cccc(-c2cnco2)c1OCc1c(C)c(COc2c(OC)cccc2-c2cnco2)c(C)c(COc2c(OC)cccc2-c2cnco2)c1C`, the growth was 60.9% in the assay on SK-MEL-2 melanoma; 52.8% in the assay on EKVX NSCLC; 51.4% in the assay with SN12C renal; 30.8% in the assay on UO-31 renal; 28.1% with TK-10 renal; 29.6% in the assay with ACHN renal. In addition, the growth with CAKI-1 renal is 88.7%; with A498 renal it was -13.6% (active); in the assay on MOLT-4 leukemia it was 91.2%; with RPMI-8226 leukemia, 47.4%; in the assay with OVCAR-8 ovarian it was 56.7%; in the assay with OVCAR-5 ovarian, 74.9%. The growth with OVCAR-4 ovarian is 7.51% (active); with IGROV1 ovarian, 80.2%; in the assay with OVCAR-3 ovarian, 63.1%; in the assay on HS 578T breast, 30.8%; in the assay on NCI/ADR-RES ovarian, 81.2%.
With `Clc1ccc(/C=N\N=c2\scc(-c3ccc(Cl)cc3)n2/N=C/c2ccc(Cl)cc2)cc1`, the growth was 91.4% in the assay on SK-MEL-2 melanoma; 109% with EKVX NSCLC; 102% with SN12C renal; 95.7% with UO-31 renal; 92.5% with TK-10 renal; 106% in the assay on ACHN renal. For the same compound, the growth with CAKI-1 renal is 107%; in the assay with CCRF-CEM leukemia, 97%; in the assay with MOLT-4 leukemia, 91.7%; with SR leukemia, 93%; with RPMI-8226 leukemia, 106%; with OVCAR-8 ovarian, 99.5%. Further, the growth was 105% in the assay with OVCAR-5 ovarian; 114% with OVCAR-4 ovarian; 102% in the assay on SK-OV-3 ovarian; 103% with IGROV1 ovarian; 114% with OVCAR-3 ovarian; 109% in the assay on NCI/ADR-RES ovarian.
